Measured values from PubChem BioAssay AID1851 (National Center for Advancing Translational Sciences (NCATS), 2009).
The whole screen tested about 16,000 compounds, of which about 2,600 (16%) were called active. Not shown: some 20% with an inconclusive outcome. The list is a sample of the results. Values without a mark were called inactive. Calls follow the shape of the dose curve; as a rule, active = well fitted curve in the direction sought with a large enough effect; inconclusive = small, poorly fitted or top-dose-only effect, or effect the other way; inactive = no such curve, though single readings can be large or run the other way.
% is scaled to controls: 0 for no effect and ±100 for the full control effect.

What follows are molecules tested against Cytochrome P450 2D6 (Homo sapiens) (UniProt P10635) (assay: Cytochrome panel assay with activity outcomes). Details: recombinant CYP, pro-luciferin dealkylation, luminescence, p450-cyp2d6; series mostly up to 57.1 µM.
Cytochrome P450 2D6 (Homo sapiens), sequence (P10635 whole entry, looked up): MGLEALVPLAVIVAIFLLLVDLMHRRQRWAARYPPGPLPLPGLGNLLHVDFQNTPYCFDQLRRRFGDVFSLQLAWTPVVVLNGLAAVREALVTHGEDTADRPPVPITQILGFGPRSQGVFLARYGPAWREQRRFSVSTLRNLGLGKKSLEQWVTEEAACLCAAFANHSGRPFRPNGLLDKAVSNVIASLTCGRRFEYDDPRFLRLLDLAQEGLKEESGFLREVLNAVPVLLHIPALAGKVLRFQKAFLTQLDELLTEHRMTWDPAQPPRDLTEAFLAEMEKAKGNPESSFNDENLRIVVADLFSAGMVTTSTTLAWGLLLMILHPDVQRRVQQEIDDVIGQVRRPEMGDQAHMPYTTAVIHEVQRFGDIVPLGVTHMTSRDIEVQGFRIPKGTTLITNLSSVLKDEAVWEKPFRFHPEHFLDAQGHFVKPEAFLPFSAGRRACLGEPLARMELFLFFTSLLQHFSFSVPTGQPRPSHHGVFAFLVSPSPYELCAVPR
With `Cc1cccn2c(=O)c(/C=N/O)c(N3CCCC3)nc12` the AC50 was “inactive”. In the case of `COC(=O)[C@@H]1CC[C@H](C)[C@@H](c2ccc(C)cc2)N1C(=O)c1ccc(/C=N\OCC[C@@H]2C=C[C@H](OC(C)=O)[C@H](COC(C)=O)O2)cc1`, the activity, negative = inhibition is reported as 6.79% [at 11.4 µM]. `COC(=O)CSc1nnc(CNc2ccc(Cl)cc2)n1-c1ccccc1` was tested, and the AC50 was “inactive”. In the case of `NCc1ccccc1CC(=O)N[C@@H]1C(=O)N2C(C(=O)O)=C(CSc3nnnn3CC(=O)O)CS[C@@H]12`, the AC50 is reported as “inactive”. With `CCc1cccc2c3c([nH]c12)[C@@](CC)(CC(=O)O)OCC3` the AC50 was “inactive”. `CS(=O)(=O)N1CCC2(CCCN(C(=O)Nc3cccc(F)c3)C2)CC1` was tested, and the AC50 was “inactive”. For `COc1ccc(/C=C/c2ccncc2)cc1`, the AC50 was 8.91 µM (active). In the case of `O=C1N/C(=C\c2ccc(N3CCOCC3)c(F)c2)C(=O)N1Cc1ccccc1`, the AC50 is reported as “inactive”. `CN(C)CCOC(=O)COc1ccc(Cl)cc1` was tested, and the AC50 was “inactive”. For `COc1ccc(-c2cc(C3CCN(c4ccc(C(C)=O)cc4[N+](=O)[O-])CC3)[nH]n2)cc1`, the AC50 was “inactive”. `Cc1cnc(CNc2ncncc2-c2ccccc2C#N)cn1` was tested, and the AC50 was “inactive”. `O=C(/C=C/Nc1ccccc1)c1ccc(Oc2ncccn2)cc1` was tested, and the AC50 was “inactive”. In the case of `O=C(O)COc1ccc(-c2nccc(-c3cccs3)n2)cc1`, the AC50 is reported as “inactive”. `CC(=O)OC[C@@H]1O[C@H](C/C=N\O[C@@H](C)CN2CCCc3nc(C)c(C)cc32)C=C[C@@H]1OC(C)=O` was tested, and the AC50 was 3.16 µM (active). `COc1ncc2nc(CCc3ccccc3)c(=O)n(-c3ccccc3)c2n1` was tested, and the AC50 was “inactive”. For `Fc1ccc(Nc2ccnc(-c3ccc4c(c3)OCO4)n2)cc1`, the AC50 was 10 µM (active). With `O=C(Oc1ccccc1)N1CCC2(CC1)CN(c1ccccn1)C2` the AC50 was “inactive”. For `CO[C@@H]1COC(=O)[C@H]2CCCN2C(=O)[C@@H](C)COC(=O)[C@H](COCc2ccccc2)NC(=O)C/C=C\[C@H]1C`, the activity, negative = inhibition was 1.71% [at 11.4 µM]. `Clc1ccc(COC(Cn2ccnc2)c2ccc(Cl)cc2Cl)c(Cl)c1` (configuration not stated) was tested, and the AC50 was 1 µM (active). `Cc1ccc(NC(=O)CN2C(=O)N/C(=C/c3ccc(C)o3)C2=O)cc1` was tested, and the AC50 was “inactive”. In the case of `CCn1c(SCC(=O)Nc2nc3ccc(C)cc3s2)nc2c(c1=O)SC(C)C2` (configuration not stated), the AC50 is reported as “inactive”. Work on `NC(N)=NC(N)=Nc1c(F)c(F)c(F)c(F)c1F` yielded an activity, negative = inhibition of 13.6% [at 11.4 µM]. With `c1nc(NCCN2CCOCC2)c2cc(-c3ccoc3)ccc2n1` the AC50 was 2 µM (active). In the case of `CN1CCN(c2ncnc3ccc(-c4ccccc4C#N)cc23)CC1`, the AC50 is reported as “inactive”. With `O=c1c(-c2cc(F)cc(F)c2)nc2cnc(N3CCNCC3)nc2n1C1CC1` the AC50 was “inactive”. Work on `C[N@+]1(CCC(=O)c2ccccc2)CC[C@H]2CC[C@H](C2)C1` yielded an activity, negative = inhibition of 10.5% [at 11.4 µM]. `COCCCNC(=O)C1CC(=O)N(CCc2ccc(OC)c(OC)c2)C1` (configuration not stated) was tested, and the AC50 was “inactive”. In the case of `CCOC(=O)c1oc2ccccc2c1NC(=O)c1ccc(S(=O)(=O)N(C)C)cc1`, the AC50 is reported as “inactive”. In the case of `CCOc1ccc(-n2c(N)c(C(=O)NCc3cccnc3)sc2=S)cc1`, the AC50 is reported as “inactive”. For `CCOC(=O)C(NC(=O)CC)(Nc1sc2c(c1C(=O)OC)CCN(C)C2)C(F)(F)F` (configuration not stated), the AC50 was “inactive”. `Cc1nc2ncnn2c(C)c1CCC(=O)NC(C)c1ccc2c(c1)OCCO2` (configuration not stated) was tested, and the AC50 was “inactive”. With `CCN(CC)c1ccc(C(=O)OCc2cc(=O)oc3cc(O)ccc23)cc1` the AC50 was “inactive”. `CC1(C)S[C@@H]2[C@H](NC(=O)[C@@H](N)c3ccccc3)C(=O)N2[C@H]1C(=O)O[C@H]1OC(=O)c2ccccc21` gave an activity, negative = inhibition of 0.075% [at 25.6 µM]. In the case of `CC(C)C(=O)NC(=S)Nc1ccccc1C(=O)Nc1ccccc1`, the AC50 is reported as “inactive”. With `C[C@]1(OC(=O)/C=C\c2ccccc2)C[C@@H](O)[C@@]2(O)C=CO[C@@H](O[C@H]3O[C@@H](CO)[C@@H](O)[C@@H](O)[C@@H]3O)[C@H]21` the AC50 was “inactive”. For `CN(C)CC[C@H](c1ccc(Cl)cc1)c1ccccn1`, the AC50 was 31.6 µM (active). For `N#C[C@H]1CN[C@H](N)N[C@@H]1N`, the activity, negative = inhibition was 8.31% [at 11.4 µM]. For `NC(=S)Nc1cccc2cccnc12`, the AC50 was “inactive”. `Cn1c(=O)c2c(nc(N3CCN(c4ccccn4)CC3)n2Cc2ccccc2Cl)n(C)c1=O` was tested, and the AC50 was “inactive”. `O=S(=O)(O)c1ccc2cc(N=Nc3cc(S(=O)(=O)O)c4cccnc4c3O)ccc2c1` was tested, and the activity, negative = inhibition was -2.47% [at 11.4 µM]. `CN(C)CC(O)COc1cccc(OCC(O)CN(C)C)c1` (configuration not stated) was tested, and the AC50 was “inactive”. In the case of `O=c1ccnc(SCc2ccc(Cl)cc2)[nH]1`, the activity, negative = inhibition is reported as 6.62% [at 11.4 µM]. `ClC(Cl)(Cl)C(N1CCN(c2ccccc2)CC1)N1CCN(c2ccccc2)CC1` was tested, and the activity, negative = inhibition was 4.26% [at 11.4 µM]. `C/C(=N\Nc1nnc(-c2ccccc2)c(-c2ccccc2)n1)c1cccc([N+](=O)[O-])c1` was tested, and the AC50 was “inactive”. For `C[C@@H](CCCCC(=O)Nc1ccc(C(F)(F)F)cc1)NCCc1cnc[nH]1`, the AC50 was 5.01 µM (active). For `CN(C)CCn1c(=O)n(Cc2ccco2)c(=O)c2c3c(sc21)CCCCC3`, the AC50 was 1.58 µM (active). `CC(=O)Nc1ccc2c(c1)C(=Nc1ccc(C(=O)O)cc1)c1ccccc1-2` was tested, and the activity, negative = inhibition was 13% [at 11.4 µM].
